This is a sample that favours compounds with a hit; in the whole collection about 2.6% have one here.
BRCA1 expr up – activators of BRCA1 expression | MCF7-BRCA1-FFLuc reporter, luminescence, 48 h; response scale: scaled: vehicle 0%, 10 µM genistein 100% | Potency, µM (titrated, usually from 46.1 µM), most hits filed as activators | hit rate 1.1% among 380,000 | AID 624202; note: nearly all actives have a fitted effect of over 80% in size
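Using MCF7 cells harboring a BRCA1 firefly luciferase reporter, plated 2 h before compound pinning, the screen measured luminescence after 48 h incubation. Responses were normalized to DMSO and 10 microM genistein, then fitted for concentration-effect.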
GLP1R inv ag – inverse agonists of human GLP-1 receptor; P43220; HEK293 GLP-1R CRE-luciferase, luminescence, 24 h; GLP-1R form is constitutively active; Potency, µM (series often up to 38.3 µM), most hits filed as inhibitors; hit rate 1.6% among 410,000; AID 624417; note: nearly all actives have a fitted effect of over 55% in size
Target sequence (P43220 whole entry, looked up): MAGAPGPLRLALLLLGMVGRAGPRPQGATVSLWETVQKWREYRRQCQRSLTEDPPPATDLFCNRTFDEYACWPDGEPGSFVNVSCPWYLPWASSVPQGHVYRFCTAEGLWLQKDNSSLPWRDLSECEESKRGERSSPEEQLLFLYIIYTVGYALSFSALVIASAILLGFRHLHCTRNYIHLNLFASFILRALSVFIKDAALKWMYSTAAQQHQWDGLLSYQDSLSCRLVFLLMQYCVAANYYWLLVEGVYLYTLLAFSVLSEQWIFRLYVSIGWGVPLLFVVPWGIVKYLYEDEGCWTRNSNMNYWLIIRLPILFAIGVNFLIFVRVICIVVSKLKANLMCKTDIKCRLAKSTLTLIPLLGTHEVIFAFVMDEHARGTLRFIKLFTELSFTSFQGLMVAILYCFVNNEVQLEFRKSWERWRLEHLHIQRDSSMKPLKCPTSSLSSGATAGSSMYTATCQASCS
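Seeding at 200 cells/uL, 12 h culture, 24 hr compound treatment, then luciferase reagent and a luminescence read; cells are HEK293 stably expressing a constitutively active GLP-1R plus cAMP-responsive luciferase.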
GLP1R ag – agonists of human GLP-1 receptor | P43220 | HEK293 GLP-1R CRE-luciferase, luminescence, 4-6 h; cells express a hypersensitive GLP-1R form | hit rate 0.007% among 380,000 | Potency, µM (series often up to 45.6 µM), most hits filed as activators
HEK293 tox – cytotoxicity counter-screen for GLP-1 receptor inverse agonists. Potency, µM (series often up to 38.3 µM), usual class: inhibitors. HEK293 cAMP-luciferase reporter cells, luminescence, 24 h. AID 624418. hit rate 0.13% among 410,000;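 note: loss of luciferase light is scored as toxicity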
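MLSMR compounds, 24 hr on cells at 37 deg C/5% CO2; luminescence after luciferase reagent (12 min RT). Inhibition counted as the undesired cytotoxic outcome.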
A number is an active result; 0 = inactive; ? = inconclusive; - = not tested or not shown. Calls come from the whole dose curve; as a rule, active = well fitted curve in the direction sought with a large enough effect; inconclusive = small, poorly fitted or top-dose-only effect, or another doubt; inactive = no such curve, though single readings can be large; an effect the other way counts as inactive or inconclusive.

SMILES | BRCA1 expr up | GLP1R inv ag | GLP1R ag | HEK293 tox
Cc1ccc(CNC(=O)c2cc3c(s2)-c2ccc(Cl)cc2SC3)cc1 | - | 0 | - | 0
Cc1cc(C(O)c2ncc(-c3ccc(Oc4ccccc4)cc3)[nH]2)ccc1F (centres undefined) | 0 | ? | 0 | ?
CCOc1ccc(/C=C/c2ccc3ccccc3n2)cc1OCC | 0 | - | - | -
COc1ccc2oc(C(=O)N3CCN(C/C=C/c4ccccc4)CC3)c(C)c2c1 | 0 | ? | 0 | 0
CC(Sc1ccsc1[N+](=O)[O-])C(=O)NCCc1ccc(Cl)cc1 (centres undefined) | 0 | 0 | 0 | ?
CCn1cc2nc(SCc3ccc(F)cc3)n(CCc3ccccc3)c(=O)c2n1 | 0 | 7.94µM | - | 0
CN1C(=O)c2ccccc2Sc2ccc(NC(=O)N3CCN(c4ccccc4F)CC3)cc21 | - | 0 | - | 0
Cc1nn(C)c2c1c(-c1ccccc1)cc(=O)n2Cc1ccc(Cl)cc1 | - | 0 | - | 0
Cc1nc2ccccc2n1CCc1nc2c3ccccc3nc(SCC(=O)NCc3ccco3)n2n1 | 0 | ? | 0 | 10µM
CCOc1ccccc1NC(=O)c1nc(SCc2ccccc2F)ncc1Cl | 0 | - | - | -
COC(=O)c1sc2cccc(F)c2c1S(=O)(=O)Nc1ccc(C)cc1Cl | - | 0 | - | 0
O=C(NC(=S)Nc1nc2c(s1)CCCC2)c1ccccc1 | 0 | ? | 0 | 0
O=C(c1ccc2c(=O)n3c(nc2c1)CCCCC3)N1CCN(c2ccc(F)cc2)CC1 | 0 | 5µM | 0 | 0
O=C(Nc1ccc(F)cc1)C1CCN(c2nc3ccccc3n3cccc23)CC1 | - | 0 | - | 0
CC(=O)CC1c2ccccc2C=C(c2ccsc2)N1c1ccc(-c2cccs2)cc1 (centres undefined) | 0 | 0 | 0 | 0
Cc1ccccc1C(=O)Nc1cccc(NC(=O)c2ccc(F)cc2)c1 | 0 | 10µM | 0 | 0
Cc1c(N)ccc(-n2nc3ccccc3n2)c1C | 11µM | 0 | 0 | 0
CCCc1ccc(-c2cc(C(=O)NN3CCOCC3)c3ccccc3n2)cc1 | 14.1µM | 0 | 0 | 0
COc1ccc(CN2C[C@H](Cc3ccccc3)[C@@H](CC(=O)Nc3ccccc3)C2=O)cc1 | 0 | 8.91µM | 0 | 0
CCCCOC(=O)Nc1ccc(C(N)=O)cc1 | ? | 0 | 0 | 0
COC(=O)c1ccc(CSc2ccccc2NC(=S)Nc2cccc(SC)c2)o1 | 0 | 12.6µM | 0 | 0
Cc1ccc2[nH]cc(C(c3ccccc3)c3ccc(Cl)s3)c2c1 (centres undefined) | - | 10µM | - | 0
O=C(Nc1nc2ccccc2s1)c1c(F)cccc1Cl | 10µM | 0 | 0 | 0
COc1ccc(OCc2cc(C(=O)N[C@H]3CCCCNC3=O)no2)c(Cl)c1 | 0 | 0 | 0 | 0
CCOP(=O)(OCC)C(Nc1ccccc1)c1ccc2c(c1)OCO2 (centres undefined) | 0 | ? | 0 | 0
SMILES | BRCA1 expr up | GLP1R inv ag | GLP1R ag | HEK293 tox
Cc1cc(S(=O)(=O)N2CCN(CC(=O)N(C)Cc3ccccc3)CC2)ccc1Br | 0 | 8.9µM | 0 | 0
CN1CCN(S(=O)(=O)c2ccc(NS(=O)(=O)c3ccccc3)cc2)CC1 | 0 | 0 | 0 | 0
CCC(CO)Nc1ccn2nc(-c3ccccc3)cc2n1 (centres undefined) | 3.5µM | 0 | 0 | 0
COC(=O)c1ccc(-n2c(/C=C/c3cc(OC)c(OC)c(OC)c3)nc3cc(Cl)ccc3c2=O)cc1 | - | 0 | - | 0
CCOC(=O)c1ccc(NC(=O)c2ccc(NC(=O)c3ccccc3)cc2)cc1 | 0 | 0 | 0 | 0
FC(F)(F)c1cc(Cl)c2nc(-c3ccccc3)c(Cc3ccccc3)n2c1 | 0 | 0 | 0 | 0
CCN(CC)c1ccc2cc(-c3nc4ccccc4n3C)c(=O)oc2c1 | 0 | ? | 0 | 0
CCc1nc(SCC(=O)NC2CCCC2)c2c(=O)n(C)c(=O)n(C)c2n1 | 0 | 0 | 0 | 0
COc1cccc(NC(=O)CSc2ccccn2)c1 | 10µM | 0 | 0 | 0
COc1ccc(C(C(=O)NC2CCCCC2)N(C(=O)CCl)c2cccc(Cl)c2)cc1 (centres undefined) | 0 | 2.8µM | 0 | 0
COc1ccc2cc3cc(C(=O)NCCCN4CCC(C)CC4)oc3nc2c1 | 11µM | 0 | 0 | 0
Cc1ccc(-n2nc(C(=O)N3CCC(C)CC3)c(=O)n(C)c2=O)cc1 | - | 0 | - | 0
CCN1C(=O)/C(=C/C=C2/CCCN2C)OC1=S | 7.08µM | 0 | 0 | 0
COc1ccc(OC)c(C2=Nn3c(nnc3C3CCCCC3)SC2)c1 | 0 | 0 | 0 | 0
O=[N+]([O-])c1ccc(Cl)cc1P(=O)(O)c1cc(Cl)ccc1[N+](=O)[O-] | 0 | 0 | 0 | 0
Clc1ccc(-n2nnnc2Sc2ncnc3sccc23)cc1 | 0 | 7.94µM | 0 | ?
COc1cccc(NC(=O)CN(C)C(=O)C(Sc2ccccc2)c2ccccc2)c1 (centres undefined) | 0 | 11.2µM | 0 | 0
C=C[C@@H]1CN2CCC1C[C@H]2[C@H](O)c1ccnc2ccc(OC)cc12 (some centres undefined) | 0 | - | - | -
C=C1C=C(C(F)F)n2ncc(C(=O)NCc3ccc(OC)cc3)c2N1 | 0 | - | - | -
Cc1cc(SCC(=O)NC2CC2)nc2ccccc12 | 0 | 0 | 0 | 0
O=C(Nc1cnc2ccccn2c1=O)c1ccc(Cl)cc1 | 11.2µM | 0 | 0 | 0
COC(=O)c1cccc(CN2C(=O)C(C)Sc3cc(Cl)ccc32)c1 (centres undefined) | 5µM | ? | 0 | 0
Cc1oc(-c2ccc(-c3ccccc3)cc2)nc1CN1CCN(CC(=O)N(C)C)CC1 | 8.91µM | 0 | 0 | 0
Cc1ccc(Cc2c(-c3cccc(Cl)c3)nc3cc(C)c(Br)c(C)n23)cc1 | 0 | 3.16µM | 0 | 0
CC1(C)C(=O)N(OCc2ccccc2)C(C)(C)C(=O)N1OCc1ccccc1 | 0 | 10µM | 0 | 0
SMILES | BRCA1 expr up | GLP1R inv ag | GLP1R ag | HEK293 tox
O=C(N/N=C/c1ccc(Br)cc1)c1ccc(Br)o1 | 7.9µM | 0 | 0 | 0
CCCCCCCC/C=C\CCCCCCCC(=O)OC[C@@H](O)[C@H]1OC[C@H](O)[C@H]1O | - | - | 0 | -
C=C(C)COc1ccc(-c2n[nH]c(C)c2Oc2ccccc2OC)c(O)c1 | 0 | 7.94µM | 0 | 0
CC(=O)O[C@@H]1C(=O)O[C@H]2[C@@H]1OC(=O)[C@@H]2OC(C)=O | - | - | 0 | -
C=C1C=C(C(F)F)n2ncc(C(=O)NCc3ccc(Cl)cc3)c2N1 | 0 | - | - | -
CC(C)OC(=O)c1ccc(NC(=O)c2ccccc2)cc1 | 2.5µM | ? | 0 | 0
O=C1C(c2ccc(F)cc2)N(CCc2ccccc2)C(=O)CN1C1CCCCCC1 (centres undefined) | - | 0 | - | 0
Cc1noc(C)c1CSCC(=O)Nc1cc(C(F)(F)F)ccc1N1CCCCC1 | 0 | ? | 0 | 0
CCOC(=O)c1ccc(CNCc2ccccc2)cc1 | 11.2µM | 0 | 0 | 0
O=C(Cc1c(F)cccc1Cl)NNC(=O)c1ccccc1Cl | 0 | 0 | 0 | 0
C=C(Br)Cn1c(CC)nc2ccccc21 | 0 | ? | 0 | 0
CC(C)N(C(C)C)S(=O)(=O)c1ccc(N2CCc3ccccc3C2)nc1 | 0 | 7.94µM | 0 | 0
Cc1ccccc1C(=O)c1cccn1CC(=O)NCCCN1CCc2ccccc2C1 | 0 | 10µM | 0 | 0
COc1ccc(F)c(CN2CCCC(CO)(Cc3cccc(Cl)c3)C2)c1 (centres undefined) | 0 | ? | 0 | 0

High-throughput results deposited in PubChem BioAssay by National Center for Advancing Translational Sciences (NCATS).
